Test results published in PubChem BioAssay (NCI).
The panel holds about 79,000 compounds, 15% with a hit somewhere; the sample as a whole holds those more often. Values without a mark were called inactive. The source made the active and inactive calls. Rule as the data show it: active = growth inhibition above about 70%; inactive = the rest. Where a SMILES comes first, the peptide text is derived from it. [ ]: non-standard residue; d: D form. Hiv = CC(C)[C@H](O)C(=O)O

What was measured:
[1] = NCI Yeast Anticancer Drug Screen. Data for the rad50 strain (AID 155);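 also: 0% = growth of vehicle-only cultures of the same strain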; settings: S. cerevisiae rad50 strain growth inhibition; at 50.0 µM; active compounds read high
Procedure, shortened: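 A DNA repair-deficient yeast mutant serves as the test organism; compound-induced growth inhibition is calculated against vehicle-treated cells.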

[2] = NCI Yeast Anticancer Drug Screen. Data for the mec2-1 strain (AID 157); settings: S. cerevisiae mec2-1 strain, at 50.0 µM, active compounds read high
Procedure, shortened: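 Vehicle-treated cultures served as reference for growth inhibition of compound-exposed mec2-1 yeast.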

[3] = NCI Yeast Anticancer Drug Screen. Data for the sgs1 mgt1 strain (AID 161);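 also: 0% = growth of cultures given vehicle only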; settings: S. cerevisiae sgs1 mgt1 strain, at 50.0 µM, active compounds read high
Procedure, shortened: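 Inhibition of yeast growth, normalised to vehicle-treated controls, is reported for a strain bearing genetic alterations in DNA damage repair.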

[4] = NCI Yeast Anticancer Drug Screen. Data for the cln2 rad14 strain (AID 165);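 also: 0% = growth equal to vehicle treated cultures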; settings: S. cerevisiae cln2 rad14 strain, at 50.0 µM, active compounds read high
Procedure, shortened: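 Each compound was tested on cln2 rad14 yeast. Inhibition of growth was calculated against vehicle-exposed controls.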

[5] = NCI Yeast Anticancer Drug Screen. Data for the bub3 strain (AID 167); settings: S. cerevisiae bub3 mutant strain, at 50.0 µM, active compounds read high
Procedure, shortened: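 Inhibition values come from growth of compound-treated mutant yeast normalised to vehicle-treated controls.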

[6] = NCI Yeast Anticancer Drug Screen. Data for the mlh1 rad18 strain (AID 175); settings: S. cerevisiae mlh1 rad18 strain growth inhibition; at 50.0 µM; active compounds read high
Procedure, shortened: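 Vehicle-treated cultures served as the reference for growth inhibition in a yeast strain carrying DNA damage repair alterations exposed to each compound.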

CC(=O)c1c(C)cc(C(C)(C)C)cc1C showed a growth inhibition [1] of 18.4%, a growth inhibition [2] of -1.1% and a growth inhibition [3] of 12.8%. For the same compound, the growth inhibition [4] was -0.55%, the growth inhibition [5] was 9.3% and the growth inhibition [6] was 13.8%.
Compound CNCCCC1c2ccccc2C=Cc2ccccc21 has a growth inhibition [1] of 5.5%, a growth inhibition [2] of 2.9% and a growth inhibition [3] of 12.8%. For the same compound, the growth inhibition [4] was -1.7%, the growth inhibition [5] was 0.15% and the growth inhibition [6] was 11.8%.
With O=C(CC1Sc2ccccc2NC1=O)Nc1cc(Cl)ccc1Cl (centres undefined) the growth inhibition [1] was -2.6%, the growth inhibition [2] was -18.3% and the growth inhibition [3] was -4.55%. The growth inhibition [4] was 25.3%, the growth inhibition [5] was 8.7% and the growth inhibition [6] was -1.45%.
Compound CCOCCn1c(=O)cc(C)c2ccccc21 has a growth inhibition [1] of -20.3%, a growth inhibition [2] of 1.6% and a growth inhibition [3] of -16.8%. The growth inhibition [4] was -41.3%, the growth inhibition [5] was 14.2% and the growth inhibition [6] was -13.7%.
CC1=NC2c3c(-c4ccc(Cl)cc4)cn(-c4ccc(C)cc4)c3N=CN2N1 (centres undefined) gave a growth inhibition [1] of 7.75%, a growth inhibition [2] of -5.9% and a growth inhibition [3] of -16.6%. For the same compound, the growth inhibition [4] was 15.8%, the growth inhibition [5] was 0.5% and the growth inhibition [6] was -1.6%.
For O=C(Nc1ccccc1)Oc1ccc(/C=N/Sc2cccc([N+](=O)[O-])c2)cc1, the growth inhibition [1] was 67.1%, the growth inhibition [2] was 60.6% and the growth inhibition [3] was 73.8% (active). The growth inhibition [4] was 21.2%, the growth inhibition [5] was 73.8% (active) and the growth inhibition [6] was 62.2%.
For O=[N+]([O-])c1ccc(CS(=O)(=O)O)cc1, the growth inhibition [1] was 6.25%, the growth inhibition [2] was -9.05% and the growth inhibition [3] was -6.4%. The growth inhibition [4] was -15.1%, the growth inhibition [5] was 8.8% and the growth inhibition [6] was -5.6%.
C=C1C(O)CC2C(O)C3(C)CCC(C)(C)C3C12O (centres undefined) gave a growth inhibition [1] of 3.55%, a growth inhibition [2] of 1.2% and a growth inhibition [3] of 12.2%. For the same compound, the growth inhibition [4] was 15.3%, the growth inhibition [5] was -0.25% and the growth inhibition [6] was 11.7%.
CC1SC(=S)NC1=O (centres undefined) showed a growth inhibition [1] of -16%, a growth inhibition [2] of -2.1% and a growth inhibition [3] of -10.8%. It also gave a growth inhibition [4] of -2%, a growth inhibition [5] of -10.9% and a growth inhibition [6] of -0.8%.
Compound O=C(Nc1cc2ccccc2cc1C(=O)O)Nc1cccc2ccccc12 has a growth inhibition [1] of 10.2%, a growth inhibition [2] of 7% and a growth inhibition [3] of 32.6%. For the same compound, the growth inhibition [4] was 6.2%, the growth inhibition [5] was 20.1% and the growth inhibition [6] was 30.3%.
Compound COc1cc(CC2COC(=O)[C@@H]2Cc2ccc(O)c(OC)c2)ccc1O (some centres undefined) has a growth inhibition [1] of -29.7%, a growth inhibition [2] of -18.9% and a growth inhibition [3] of -23.4%. It also gave a growth inhibition [4] of 1.25%, a growth inhibition [5] of 6.55% and a growth inhibition [6] of 3.1%.
C=CCOCC(O)CO (centres undefined) gave a growth inhibition [1] of 32.5%, a growth inhibition [2] of -3.9% and a growth inhibition [3] of 29.8%. It also gave a growth inhibition [4] of 16.8%, a growth inhibition [5] of 10.1% and a growth inhibition [6] of 28.1%.
In the case of N#C/C(=C/N1CCNC1=S)C(N)=O, the growth inhibition [1] is reported as 4.95%, the growth inhibition [2] is reported as 5% and the growth inhibition [3] is reported as 9.5%. It also gave a growth inhibition [4] of 23.9%, a growth inhibition [5] of -2.8% and a growth inhibition [6] of 12.4%.
For O=C(/C=C\c1ccccc1)c1ccc(-c2cccc(-c3ccccc3)c2)cc1, the growth inhibition [1] was -8.55%, the growth inhibition [2] was 7.95% and the growth inhibition [3] was 7.5%. For the same compound, the growth inhibition [4] was -17.4%, the growth inhibition [5] was -3.15% and the growth inhibition [6] was -11.1%.
COc1ccc(NC(=O)c2oc3cc(O)ccc3c(=O)c2C)c([N+](=O)[O-])c1 showed a growth inhibition [1] of 0.65%, a growth inhibition [2] of -1.8% and a growth inhibition [3] of 11.5%. It also gave a growth inhibition [4] of 11.9%, a growth inhibition [5] of -15.2% and a growth inhibition [6] of 2.2%.
With Cc1ccc(S(=O)(=O)CC(O)(C(C)C)C(C)C)cc1 the growth inhibition [1] was -19%, the growth inhibition [2] was -8.6% and the growth inhibition [3] was -14.2%. It also gave a growth inhibition [4] of 12.8%, a growth inhibition [5] of 16.6% and a growth inhibition [6] of -17.4%.
Compound COC(=O)c1ccc(-n2c(C)nc(=O)c(-c3ccccc3)c2C)cc1 has a growth inhibition [1] of -6.85%, a growth inhibition [2] of -33.4% and a growth inhibition [3] of 12.4%. The growth inhibition [4] was 11.9%, the growth inhibition [5] was 0.95% and the growth inhibition [6] was 7.65%.
In the case of CC(C)[C@@H]1OC(=O)[C@@H](C)NC(=O)[C@@H]2CCCN2C1=O (cyclo([Hiv]-Pro-[dA])), the growth inhibition [1] is reported as -38.2%, the growth inhibition [2] is reported as -6.75% and the growth inhibition [3] is reported as -15.1%. It also gave a growth inhibition [4] of 5.95%, a growth inhibition [5] of -22.6% and a growth inhibition [6] of -16.4%.
Compound Nc1nnc2nc(CC(=O)c3ccccc3[N+](=O)[O-])c(CC(=O)c3ccccc3[N+](=O)[O-])nn12 has a growth inhibition [1] of 1%, a growth inhibition [2] of 6.05% and a growth inhibition [3] of 18.1%. The growth inhibition [4] was -13.3%, the growth inhibition [5] was -27.4% and the growth inhibition [6] was 8.8%.
